This is a sample that favours compounds with a hit; in the whole collection about 2.9% have one here.
Rev-erbA mod: modulates human Rev-erb alpha binding to DNA | activity, % at 10 µM | AID 1259318 | actives 0.79% (n = 370,000) | Rev-erbα–FITC-DNA binding, fluorescence polarization, 90 min | P20393;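 active means activity above about 14%, limit read from the data; passing the limit was not always enough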;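 further: 0% = DMSO wells with 35 nM protein and 100% = DMSO wells with 750 nM protein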
Target sequence (P20393 whole entry, looked up): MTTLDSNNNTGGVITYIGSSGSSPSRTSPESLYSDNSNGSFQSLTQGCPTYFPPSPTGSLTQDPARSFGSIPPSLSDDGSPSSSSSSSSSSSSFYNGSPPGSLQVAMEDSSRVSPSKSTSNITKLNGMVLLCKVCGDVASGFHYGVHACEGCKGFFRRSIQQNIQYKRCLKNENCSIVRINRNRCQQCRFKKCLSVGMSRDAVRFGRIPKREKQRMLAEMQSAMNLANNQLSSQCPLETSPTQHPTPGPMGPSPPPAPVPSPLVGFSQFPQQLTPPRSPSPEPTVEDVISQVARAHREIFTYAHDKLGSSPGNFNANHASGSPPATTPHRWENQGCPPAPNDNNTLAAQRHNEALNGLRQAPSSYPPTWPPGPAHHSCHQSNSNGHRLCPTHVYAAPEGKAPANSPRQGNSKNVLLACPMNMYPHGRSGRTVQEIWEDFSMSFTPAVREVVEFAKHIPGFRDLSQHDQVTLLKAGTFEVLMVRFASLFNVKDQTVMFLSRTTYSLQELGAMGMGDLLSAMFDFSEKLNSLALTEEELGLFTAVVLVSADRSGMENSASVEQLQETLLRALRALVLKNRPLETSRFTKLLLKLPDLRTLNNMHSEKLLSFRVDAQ
EP2 antag: inhibitors of human EP2 prostaglandin E2 receptor; P43116; C6 glioma cells expressing human EP2, cAMP TR-FRET; cells stimulated with saturating PGE2; inhibition, % at 25 µM; actives 0.52% (n = 260,000); AID 1422;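 active means percent inhibition above 40 after rounding to a whole number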;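 further: rat C6 glioma host cells with rolipram phosphodiesterase inhibitor present; the protocol text gives 20 µM as final concentration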
PG9 Ab binder: small molecules binding HIV-1 gp120 antibody PG9 | TR-FRET gp120-PG9 antibody binding | inhibition, % at 6.7 µM | actives 0.43% (n = 360,000) | AID 624416; in the data active means inhibition above about 8.5%
RAM network inh: yeast RAM network inhibition. AID 868. inhibition, % at 50 µM. S. cerevisiae dse1pr::URA3 reporter, 5-FOA growth OD615, 2 d; analog-sensitive cbk1-as2 kinase mutant strain. actives 1.8% (n = 190,000);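 active means inhibition above a set limit, 3 SD over mean compound inhibition, cut at about 8.4% in these data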;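 further: 0% = DMSO-only wells with no growth and 100% = 10 µM 1-NA-PP1 full growth; inhibition rescues growth on 5-FOA so higher OD means more RAM inhibition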
SKN-1 inh: C. elegans SKN-1 inhibition | C. elegans VP596 Pgst-4::GFP/RFP ratio, acrylamide-induced, 24 h | actives 0.49% (n = 360,000) | inhibition, % at 21.8 µM;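 active means interference check ratio from 0.5 to 1.5 plus GFP to RFP signal ratio inhibition reaching or exceeding a fixed threshold, cut at about 30% in these data, passing the limit was not always enough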
EP2 modulator: modulators of human EP2 prostaglandin E2 receptor. P43116. EP2-expressing cells, cAMP HTRF FRET, PGE2 co-stimulation. induction, % at 25 µM. actives 0.83% (n = 260,000). AID 940;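 active means compounds whose cAMP rise, as percent of the full-agonist control response, exceeds 60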;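 further: rat C6 glioma line stably carrying human EP2 under a CMV promoter; the protocol text gives 20 µM as final concentration; 100% = response of wells given 1 µM PGE2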
Numbers without * were called inactive; · = not tested or not shown.

SMILES	Rev-erbA mod	EP2 antag	PG9 Ab binder	RAM network inh	SKN-1 inh	EP2 modulator
COCCN1C(=O)CC(NNC(=O)c2ccc(S(=O)(=O)N3CCCC3)cc2)C1=O (configuration not stated)	0	4	1	1	101*	22
COCCn1c(SCC(=O)Nc2cccc(C(=O)OC)c2)nc2ccccc2c1=O	-2	14	1	8.8*	-11	-26
Cc1ccc(N/C=C/C(=O)c2cccs2)cc1	4	8	-1	2	42*	-3
O=C(CCSc1nc(-c2ccc3c(c2)OCO3)cc(C(F)(F)F)n1)NCc1ccco1	4	11	0	9.7*	-2	-7
CC1(C)CC(=O)C(N=Nc2cc3c(cc2[N+](=O)[O-])OCCO3)=C(O)C1	13	9	-1	9.5*	10	-39
c1ccc(-n2nnnc2SCc2cccc(CSc3nnnn3-c3ccccc3)n2)cc1	0	2	-2	8.9*	10	34
Cc1cc(C)nc(N2CCCC(C(=O)NCC#N)C2)n1 (configuration not stated)	·	10	·	·	·	24
COc1ccc(C(=N/O)/C(=N/O)c2ccc(OC)cc2)cc1	0	14	-1	4	4	-9
O=C(/C=C/c1cccs1)N1CCc2ccccc21	-3	15	0	2	35*	14
CC(C)(C)C1CCc2onc(C(=O)Nc3cccc(O)c3)c2C1 (configuration not stated)	-3	25	1	4	-1	43
COc1ccc(-n2c(Cc3cccn3C)nnc2SCC(=O)Nc2ccccc2)cc1	-2	5	0	9.8*	7	12
COc1cc(NC(=O)c2cnc(N)s2)cc(C(=O)Nc2cccc(C(F)(F)F)c2)c1	1	53*	1	·	0	-18
COc1ccc(C(=O)/C=C/c2cccs2)c(OC(=O)c2cccc([N+](=O)[O-])c2)c1	-2	14	-2	9.3*	7	8
CCn1c(CNC(=O)Cc2ccc(OC)cc2)nnc1SCC(=O)Nc1ccc(C(=O)O)cc1	-7	3	-1	8.8*	-4	11
CC(c1cccs1)N(Cc1ccco1)C(=O)Nc1ccc(Cl)c(Cl)c1 (configuration not stated)	0	8	-1	11*	5	24
CC1Cc2ccccc2N1C(=O)c1cc2nc(-c3ccco3)cc(C(F)(F)F)n2n1 (configuration not stated)	·	9	·	·	·	72*
CCOC(=O)CSc1nc(C2CCCCC2)nc2ccccc12	·	10	·	·	·	66*
CCOC(=O)C(=CNc1ccc(C(F)(F)F)cc1Cl)C(=O)OCC	-3	6	0	·	9	69*
O=c1[nH]c2cc3c(cc2cc1C(c1nnnn1C1CCCC1)N1CCCCCC1)OCCO3 (configuration not stated)	·	22	·	·	·	81*
CC(=O)c1ccc(-c2ccc(C(=O)N3CCCc4ccccc43)o2)cc1	-1	3	-2	9.4*	2	-13
CCn1c(SCC(=O)Nc2ccc(-c3nc4ccc(C)cc4s3)cc2)nnc1-c1ccccc1	·	8	·	6	·	4
O=C(c1ccc(Cl)c(Cl)c1)N1CCC(=O)N(C(COCc2cccc(Cl)c2)Cc2ccccc2)CC1 (configuration not stated)	-1	8	0	10*	-4	30
Cc1cc(-c2nc3cc(F)ccc3s2)ccc1N	3	·	2	·	83*	·
Cc1ccc2c(c1)N(Cc1ccccc1)C(=O)C(C)O2 (configuration not stated)	-3	·	-1	·	7	·
Cc1ccccc1NC(=O)Cc1nc(COC(=O)c2cc(Br)ccc2O)cs1	17	·	2	·	-11	·
SMILES	Rev-erbA mod	EP2 antag	PG9 Ab binder	RAM network inh	SKN-1 inh	EP2 modulator
CC(=O)c1ccc(N(C(=O)c2cnccn2)C(C(=O)NC2CCCCC2)c2cccs2)cc1 (configuration not stated)	·	13	·	·	·	17
CN(C)c1ccc(/C=C(/C#N)C(=O)Nc2nc3c(s2)CCN(Cc2ccccc2)C3)cc1	18	·	0	·	48*	·
Clc1cccc(-c2nc3ccc(Br)cn3c2Cc2ccsc2)c1	-5	·	-2	·	36*	·
COc1ccc(CNc2c(-c3ccc(OC)c(CO)c3)nc3cnccn23)cc1	·	·	·	·	·	-61
CSc1nc(N)n2nc(C)cc2n1	-4	·	0	·	8	·
COC(=O)C1=C(C)NC2=C(C(=O)c3ccccc32)C1c1ccc(C(F)(F)F)cc1 (configuration not stated)	·	12	·	·	·	-70
CC(C)(C)c1nn(-c2ccccc2)c2[nH]c(=O)c(CNCCCN3CCOCC3)cc12	·	7	·	·	·	-17
N#Cc1ccccc1OCC(O)CS(=O)(=O)c1ccccc1 (configuration not stated)	3	12	2	1	53*	3
NNc1nc2c(-c3ccc(F)cc3)nnn2c2ccccc12	0	11	1	1	20	-62
COc1ccc(S(=O)(=O)N2CCCC(C(=O)NCc3ccco3)C2)cc1 (configuration not stated)	·	14	·	·	·	12
CCOc1ccc(OCC)c(NC(=O)CN2CCN(c3cccc(C)c3)C(C)C2)c1 (configuration not stated)	-4	·	-2	0	15	58
COn1c(SCc2ccc(C)cc2C)nc2ccccc2c1=O	-6	6	-2	9.2*	-27	21
O=C(CNC(=O)c1cc2c(n(-c3ccccc3)c1=O)CCCC2=O)c1ccccc1	5	·	0	·	-1	·
CC(C)c1cccc(O)c(=O)c1	4	19	-1	-2	-8	28
COc1ccccc1CC(C(=O)Nc1cccc2ccccc12)c1nn[nH]n1 (configuration not stated)	·	8	·	·	·	-3
O=C(O)c1ccccc1-c1ccccc1C(=O)c1ccccc1	·	16	·	·	·	-67
CN(C)S(=O)(=O)N1CCN(CC(O)COc2ccc3cc(Br)ccc3c2)CC1 (configuration not stated)	1	9	1	1	6	-29
CSc1ccccc1NC(=O)c1cccs1	-1	12	1	0	-15	14
O=C(C1=C[C@@H](c2ccc3c(c2)OCO3)C[C@@H](OCc2ccc(CO)cc2)O1)N1CCOCC1	-4	5	1	11*	-5	-6
Cc1ccnc(N=Cc2c(O)ccc3oc4c(c23)CCCC4)c1	·	13	·	0	·	62*
COc1cc(NC(=O)c2ccnc(N)c2)cc(C(=O)Nc2cccc(C(F)(F)F)c2)c1	1	16	-2	·	11	1
COCCCN1C(=O)C(=O)/C(=C(/O)c2ccccc2)C1c1ccc2c(c1)OCO2 (configuration not stated)	-3	-5	-1	9.7*	10	11
COc1ccccc1-n1nnnc1SCc1cc2c(cc1Br)OCO2	1	12	-1	9.5*	16	1
c1ccc([P+](CC[P+](c2ccccc2)(c2ccccc2)c2ccccc2)(c2ccccc2)c2ccccc2)cc1	·	45*	·	·	·	18
COc1ccc(-c2cc(C(=O)Nc3c(C)nn(Cc4ccccc4)c3C)no2)cc1	3	8	-4	4	36*	-31
COc1ccc(OCC(=O)NNC(=S)NC(=O)C2CC2)cc1	-5	·	-2	·	17	·
Cc1nc2cc(NCc3nc4ccccc4n3Cc3ccccc3)ccc2n1C	-19	·	-2	3	23	-8
Cc1ccc(S(=O)(=O)N2CCC(=O)N([C@H](COCc3cccc(C(F)(F)F)c3)C(C)C)CC2)cc1	-2	·	0	·	4	·
